# From PubChem
# Only some compounds are listed: those with a hit (about 14% of all), similar ones and a draw of the others.
# MARV entry inh: qHTS for inhibitors of binding or entry into cells for Marburg Virus | AID 540276, 2011 | Potency, µM (titrated, usually from 37.8 µM), inactives show at the highest dose activity change, negative = inhibition, actives largely listed as inhibitors | hit rate 1.8% among 300,000 | Marburg virus pseudotyped entry inhibition, cell reporter; calls by dose curve; tested in HEK293 cells; note: potency is the fitted concentration of half-maximal effect
# Lassa entry inh: qHTS for Inhibitors of binding or entry into cells for Lassa Virus; Lassa virus pseudotype entry inhibition, cell reporter; Potency, µM (highest dose often 37.9 µM), inactives show top-dose activity change, negative = inhibition, most hits filed as inhibitors; hit rate 1.2% among 300,000; AID 540256, 2011; calls by dose curve; tested in HEK293 cells; note: potency is the fitted concentration of half-maximal effect; nearly all actives have a fitted effect of over 50% in size
# HCMV antiviral: qHTS Assay for inhibitors of the human cytomegalovirus (HCMV) | activity change, negative = inhibition, % at 57.5 µM | HFF cells, HCMV-luciferase reporter, 72 h; stronger effect = lower value | hit rate 4.5% among 410,000; in the data active = activity change below about -60%; inconclusive = no clear call, values can overlap the other calls; inactive = above about -39%
#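 HFF cells seeded 16 h at 37C, treated with compounds, infected with luciferase-reporter HCMV at MOI 1 PFU/cell; luciferase read at 72 h post infection, normalized to buffer-only and Salinomycin controls.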
# Pf growth 48h: Primary qHTS for delayed death inhibitors of the malarial parasite plastid, 48 hour incubation | P. falciparum luciferase growth in erythrocytes, 48 h | Potency, µM (titrated, usually from 28.7 µM), inactives show at the top dose activity change, negative = inhibition, actives largely listed as inhibitors | hit rate 5.9% among 310,000 | AID 504832, 2011; note: potency is the fitted concentration of half-maximal effect
#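 A one-generation exposure of luciferase-tagged malaria parasites in RPMI 1640/Albumax erythrocyte culture, 37 C and 5% CO2. Inhibition is inferred from decreased luminescence after adding detection reagent.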
# Pf growth 96h: Primary qHTS for delayed death inhibitors of the malarial parasite plastid, 96 hour incubation; P. falciparum luciferase reporter growth, 96 h; hit rate 6.9% among 320,000; Potency, µM (top dose mostly 28.7 µM), inactives show top-dose activity change, negative = inhibition, hits mostly inhibitors; AID 504834, 2011; note: potency is the fitted concentration of half-maximal effect
#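 Two parasite generations (96 h, 37 C, 5% CO2) of compound exposure in infected erythrocytes (0.05% parasitemia, 2% hematocrit). Luciferase-reporter P. falciparum; decreased luminescence indicates inhibited growth, aimed at apicoplast-acting delayed death.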
# HCV inh: qHTS Assay for Inhibitors of Hepatitis C Virus (HCV) | hit rate 3.4% among 340,000 | Huh7.5.1 HCVcc-Cre infection, luciferase reporter, 44 h | Potency, µM (series often up to 41.8 µM), without a hit: at the highest dose activity change, negative = inhibition, actives largely listed as inhibitors | AID 651820, 2012; note: potency is the fitted concentration of half-maximal effect
#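 Compounds are dispensed onto cells plated 4 h earlier at 1,000 per well, with HCVcc-Cre virus (about 0.5 moi) added next. Following 44 h of culture, luminescent signal is measured for 15 sec after 15 min with substrate at room temperature.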
# Active calls of the source: *; ? = inconclusive; . = no result given; [ ] = another dose, or the depositor's remark. Unless noted, calls come from the whole dose curve; as a rule, active = well fitted inhibition curve with a large enough effect; inconclusive = small, poorly fitted or top-dose-only effect, or another doubt; inactive = no such curve, though single readings can be large or run the other way. % is set by controls: 0 for no effect and ±100 for the full control effect.
SMILES,MARV entry inh,Lassa entry inh,HCMV antiviral,Pf growth 48h,Pf growth 96h,HCV inh
Nc1cc(=O)[nH]c2nnc(SCC(=O)Nc3cccc4ccccc34)n12,4.1%[46.1 µM],2.0%,0.0,-5.2%,7.38µM*,2.9%
CC(C(=O)Nc1ccc(F)c(F)c1F)N(C)CCOc1ccccc1 (stereo not given),.,.,-17.3,9.6%,?,-3.3%
C[n+]1c(-c2ccccc2)c2cc(N)ccc2c2ccc(N)cc21,.,.,-99.7*,?,-22.2%,2.51µM*
COc1ccc(C2=Nn3c(nnc3-c3ccccc3Cl)SC2)cc1OC1CCCC1,.,.,-93.7*,.,.,.
O=C(Nc1ncccc1O)c1ccc2c(c1)OCO2,-1.9%[46.1 µM],8.2%,-7.8,9.28µM*,4.15µM*,6.1%
CC(C)(C)NC(=O)[C@@H]1C[C@@H]2CCCC[C@@H]2CN1C[C@@H](O)[C@H](Cc1ccccc1)NC(=O)[C@H](CC(N)=O)NC(=O)c1ccc2ccccc2n1,.,.,35.6,?,15.1µM*,?
c1cc(OCCN2CC2)ccn1,7.08µM*,-24.4%,-100.0*,.,.,?
O=C(NCc1ccccc1)c1ccc2c(=O)n(CCCN3CCCC3=O)c(=S)[nH]c2c1,9.2%,-3.1%,-0.3,.,?,?
Cc1cc(C)c(NS(=O)(=O)c2cc(-c3cnc(C4CC4)o3)ccc2C)c(C)c1,.,-17.4%[46.1 µM],-13.1,.,.,.
COc1ccc(N2CCN(C(=O)CNC(=O)c3nn(-c4ccc(OC)cc4)c(=O)c4ccccc34)CC2)cc1,?,?,-24.1,0.0%,14.7µM*,-10.2%
CCN(CC)C(=O)c1[nH]cnc1C(=O)Nc1ccc(C)cc1,.,.,-2.8,37.3%,12.9%,-1.4%
CCN(CC)CCn1c(NCc2nc3ccccc3n2Cc2ccccc2)nc2ccccc21,?,?,2.3,.,3.7µM*,?
COc1ccc(N(C(=O)c2snc(C(N)=O)c2N)C(C(=O)NCc2ccc(F)cc2)c2ccc(O)cc2)cc1 (stereo not given),?,2.82µM*,-21.7,0.0%,?,?
O=C(Nc1ccc(F)c(F)c1)c1ccc(=O)n(Cc2ccc(F)cc2)c1,.,3.0%[46.1 µM],-13.2,.,.,.
Cc1oc2ncnc(N3CCCCC3)c2c1C(=O)NCC1CCN(Cc2ccc(F)cc2)CC1,.,19.4%[46.1 µM],8.9,.,.,.
COc1ccc(-c2cc(C(F)(F)F)nc(SCCC(=O)NCc3ccccc3)n2)cc1,-25.1%,-25.8%,8.8,14.7µM*,.,?
Cc1ccc(S(=O)(=O)c2cnc(-c3ccccc3)nc2N2CCCCC2)cc1,?,?,?,13.1µM*,-7.8%,?
COc1ccc(CCNS(=O)(=O)c2cc(-c3cc(C)no3)ccc2OC)cc1OC,.,-14.8%[46.1 µM],?,.,.,.
O=C(c1cc(-c2ccccc2)n[nH]1)N1CCN(S(=O)(=O)c2ccccc2)CC1,.,.,-3.5,3.7µM*,?,0.0%
CCN(CC)CC1CN(N=Cc2ccc([N+](=O)[O-])o2)C(=O)O1 (stereo not given),-3.6%[46.1 µM],-3.5%[46.1 µM],-39.1,.,.,?
CN(C(=O)Cn1c(=O)n(Cc2ccc(C(=O)NCc3ccc4c(c3)OCO4)cc2)c(=O)c2ccccc21)c1ccccc1,4.3%[46.1 µM],-18.4%[46.1 µM],-28.3,.,.,.
CC(=O)N/C(=C\c1ccccc1)C(=O)OCC(=O)NC1CCCC1,11.2%,4.3%,-16.1,19.6%,-12.7%,5.5%
CCN(C(=O)CSc1nnc(Cn2nnc3ccccc32)o1)c1nc(-c2ccccc2)cs1,?,?,-27.6,.,44.4%,?
COc1ccc(S(=O)(=O)N2CCCC(C(=O)NCc3ccc4c(c3)OCO4)C2)cc1 (stereo not given),11.9%[46.1 µM],-12.7%,?,2.08µM*,-22.9%,-5.8%
